Measurements reported in the supplement of paper PMC12669032.

How the values were obtained:
Test in all cases: growth AUC relative to DMSO control (median of replicates) (fraction); higher = more growth (less inhibition), active = hit call of the paper
Conditions in all cases: 20 µM; 24 h;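 active = AUC reduced over 20% with Padj below 0.05 in at least 2 of 3 replicates; inactive = otherwise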
Akkermansia muciniphila = tested on: Akkermansia muciniphila
How it was run: (§1)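 Hourly OD600 readings over 24 h tracked anaerobic gut bacterial monocultures grown at 37 °C in mGAM from OD600 0.05 with 20 µM compound (1% DMSO). After the minimum OD was set to 0, area under the growth curve was normalised to the plate median of solvent-only wells, or to row and column medians on the industrial chemical plate. Values are medians of three biological replicates grown on separate days.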

Bacteroides caccae = tested on: Bacteroides caccae
How it was run: as §1

Bacteroides clarus = tested on: Bacteroides clarus
How it was run: as §1

Bacteroides dorei = tested on: Bacteroides dorei
How it was run: as §1

Bacteroides stercoris = tested on: Bacteroides stercoris
How it was run: as §1

[1] = tested on: Bacteroides thetaiotaomicron
How it was run: as §1

Bacteroides uniformis = tested on: Bacteroides uniformis
How it was run: as §1

[2] = tested on: Bifidobacterium longum subsp. longum
How it was run: as §1

Clostridium difficile = tested on: Clostridium difficile
How it was run: as §1

Collinsella aerofaciens = tested on: Collinsella aerofaciens
How it was run: as §1

Measured: growth AUC

Cc1cccc(C)c1N(Cn1cccn1)C(=O)CCl
inactive: Akkermansia muciniphila 1.02 | Bacteroides caccae 0.829 | Bacteroides clarus 0.997 | Bacteroides dorei 0.974 | Bacteroides stercoris 1.01 | [1] 0.987 | Bacteroides uniformis 0.969 | [2] 1.07 | Clostridium difficile 1.01 | Collinsella aerofaciens 0.952

CCOP(=S)(OCC)Oc1cc(C)nc(N(CC)CC)n1
inactive: Akkermansia muciniphila 1.03 | Bacteroides caccae 0.926 | Bacteroides clarus 0.979 | Bacteroides dorei 0.976 | Bacteroides stercoris 0.938 | [1] 0.961 | Bacteroides uniformis 0.943 | [2] 1.01 | Clostridium difficile 1 | Collinsella aerofaciens 0.994

CC1(C)C(C=C(Cl)Cl)[C@@H]1C(=O)O[C@@H](C#N)c1ccc(F)c(Oc2ccccc2)c1 (stereo not given in full)
inactive: Akkermansia muciniphila 0.998 | Bacteroides caccae 0.986 | Bacteroides clarus 1.01 | Bacteroides dorei 1.01 | Bacteroides stercoris 0.992 | [1] 1 | Bacteroides uniformis 0.976 | [2] 0.983 | Clostridium difficile 0.996 | Collinsella aerofaciens 0.96

CC(C)OC(=O)C(O)(c1ccc(Br)cc1)c1ccc(Br)cc1
inactive: Akkermansia muciniphila 0.997 | Bacteroides caccae 0.883 | Bacteroides dorei 0.933 | [1] 0.93 | Bacteroides uniformis 0.923 | [2] 0.96 | Clostridium difficile 0.982 | Collinsella aerofaciens 0.928
active: Bacteroides clarus 0.779 | Bacteroides stercoris 0.239

Cc1occc1C(=O)Nc1ccccc1
inactive: Akkermansia muciniphila 0.899 | Bacteroides caccae 1 | Bacteroides clarus 0.958 | Bacteroides dorei 1.04 | Bacteroides stercoris 0.952 | [1] 1.02 | Bacteroides uniformis 1 | [2] 1.02 | Clostridium difficile 1.05 | Collinsella aerofaciens 0.959

ClC1=C(Cl)[C@]2(Cl)C3CC=CC3[C@@]1(Cl)C2(Cl)Cl (stereo not given in full)
inactive: Akkermansia muciniphila 0.898 | Bacteroides caccae 1.03 | Bacteroides clarus 0.999 | Bacteroides dorei 0.992 | Bacteroides stercoris 0.973 | [1] 0.981 | Bacteroides uniformis 0.971 | [2] 0.994 | Clostridium difficile 0.997 | Collinsella aerofaciens 0.965

CCCSC(=O)N(CCC)CCC
inactive: Akkermansia muciniphila 0.868 | Bacteroides caccae 0.991 | Bacteroides clarus 0.957 | Bacteroides dorei 1.02 | Bacteroides stercoris 0.946 | [1] 1.01 | Bacteroides uniformis 1.02 | [2] 1.04 | Clostridium difficile 1.01 | Collinsella aerofaciens 0.967

N#Cc1sc2c(=O)c3ccccc3c(=O)c=2sc1C#N
inactive: Akkermansia muciniphila 0.95 | Bacteroides caccae 0.982 | Bacteroides clarus 0.948 | Bacteroides dorei 0.979 | Bacteroides stercoris 0.783 | [1] 0.974 | Bacteroides uniformis 0.882 | [2] 0.84 | Clostridium difficile 0.968 | Collinsella aerofaciens 1.09

COC(=O)C(Cl)Cl
inactive: Akkermansia muciniphila 1 | Bacteroides caccae 0.968 | Bacteroides clarus 0.992 | Bacteroides dorei 1 | Bacteroides stercoris 1.06 | [1] 1.02 | Bacteroides uniformis 0.971 | [2] 0.957 | Clostridium difficile 0.997 | Collinsella aerofaciens 0.991

Nc1c(Cl)cc([N+](=O)[O-])cc1Cl
inactive: Akkermansia muciniphila 0.958 | Bacteroides caccae 0.927 | Bacteroides clarus 0.973 | Bacteroides dorei 0.967 | Bacteroides stercoris 0.875 | [1] 0.986 | Bacteroides uniformis 1.05 | [2] 1.07 | Clostridium difficile 1 | Collinsella aerofaciens 0.897

CCCOC(=O)c1ccccc1C(=O)OCCC
inactive: Akkermansia muciniphila 1.16 | Bacteroides caccae 1.04 | Bacteroides clarus 1.03 | Bacteroides dorei 0.983 | Bacteroides stercoris 1.18 | [1] 0.992 | Bacteroides uniformis 0.989 | [2] 1.05 | Clostridium difficile 0.999 | Collinsella aerofaciens 1.01

COc1ccc(/C(=C/C(=O)N2CCOCC2)c2ccc(Cl)cc2)cc1OC
inactive: Akkermansia muciniphila 1.1 | Bacteroides caccae 0.962 | Bacteroides clarus 1 | Bacteroides dorei 0.93 | Bacteroides stercoris 1.33 | [1] 0.978 | Bacteroides uniformis 0.954 | [2] 1.04 | Clostridium difficile 0.932 | Collinsella aerofaciens 0.93

O=S1OCC2C(CO1)C1(Cl)C(Cl)=C(Cl)C2(Cl)C1(Cl)Cl (stereo not given)
inactive: Akkermansia muciniphila 1.08 | Bacteroides caccae 1 | Bacteroides clarus 0.962 | Bacteroides dorei 0.999 | Bacteroides stercoris 0.779 | [1] 0.976 | Bacteroides uniformis 0.874 | [2] 1.04 | Clostridium difficile 0.992 | Collinsella aerofaciens 0.971

C=CCNC(=O)c1c([Si](C)(C)C)sc(C)c1C
inactive: Akkermansia muciniphila 0.751 | Bacteroides caccae 0.964 | Bacteroides clarus 0.973 | Bacteroides dorei 0.978 | Bacteroides stercoris 0.961 | [1] 0.96 | Bacteroides uniformis 0.973 | [2] 0.966 | Clostridium difficile 0.968 | Collinsella aerofaciens 0.981
